High-throughput results: PubChem BioAssay, National Center for Advancing Translational Sciences (NCATS)
Vif-A3G inh: qHTS for Inhibitors of Vif-A3G Interactions: qHTS. AID 602310, 2012. 410,000 compounds, 0.076% hits. Potency, µM (highest dose often 46.1 µM), for inactives: at the top dose activity, negative = active, usual class: inhibitors. DNA dC->dU-editing enzyme APOBEC-3G (Homo sapiens), Q9HC16. HeLa A3G-eYFP + Vif (tagged APOBEC3G with the HIV-1 protein that degrades it), YFP fluorescence, overnight; note: % is set by controls: 0 for no effect and ±100 for the full control effect; nearly all actives have a fitted effect of over 60% in size
Target sequence (Q9HC16 whole entry, looked up): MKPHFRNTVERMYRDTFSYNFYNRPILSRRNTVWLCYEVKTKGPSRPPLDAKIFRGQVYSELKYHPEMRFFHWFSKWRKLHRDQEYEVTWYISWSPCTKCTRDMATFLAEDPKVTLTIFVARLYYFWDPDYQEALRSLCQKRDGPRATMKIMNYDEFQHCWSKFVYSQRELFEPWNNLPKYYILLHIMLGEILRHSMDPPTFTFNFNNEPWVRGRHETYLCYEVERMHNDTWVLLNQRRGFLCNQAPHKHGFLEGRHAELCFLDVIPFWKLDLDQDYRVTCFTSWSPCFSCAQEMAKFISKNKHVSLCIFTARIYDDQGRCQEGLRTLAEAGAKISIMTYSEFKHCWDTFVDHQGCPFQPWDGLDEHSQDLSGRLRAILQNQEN
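Read-out is eYFP fluorescence (Ex 488/Em 500-530) from Vif-expressing HeLa A3G-eYFP cells; more signal means A3G escaped Vif-mediated degradation. Cells plated overnight, compound pinned in, incubated overnight at 37 deg C.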
S-ASM inh: Inhibitors of Secretory Acid Sphingomyelinase (S-ASM): qHTS. 340,000 compounds, 0.006% hits. Potency, µM (doses to about 57.5 µM), inactives show top-dose activity change, negative = inhibition, hits mostly inhibitors. placental ASM, HMU-PC fluorogenic substrate, 60 min. Sphingomyelin phosphodiesterase (Homo sapiens), P17405
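Human placenta-derived ASM preincubated with compound 10 min at room temperature, then reacted with 9 uM (final) fluorogenic HMU-PC substrate for 60 min at 37 C. Stop solution raises pH to 10; fluorescence read at Ex 386/Em 447 nm.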
Rango complex inh: qHTS Assay for Inhibitors of Rango (Ran-regulated importin-beta cargo) - Importin beta complex formation; Rango CFP/YFP FRET sensor + importin beta, 45 min; Potency, µM (doses to about 92.2 µM), inactives show at the highest dose inhibition of complex formation; 340,000 compounds, 0.031% hits; AID 540263, 2011; calls by dose curve;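 note: 0% = DMSO wells and 100% = buffer wells lacking importin beta; nearly all actives have a fitted effect of over 15% in size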
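Inhibition scored from the CFP 486 nm/YFP 530 nm FRET ratio 45 min after adding 0.125 microM importin beta to 50 nM Rango biosensor preincubated 5 min with compound (room temperature, PBS with DTT, Tween-20, BSA). No-importin wells as positive control.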
Rango dissoc inh: qHTS Assay for Inhibitors of RanGTP induced Rango (Ran-regulated importin-beta cargo) - Importin beta complex dissociation | Biochemical FRET Rango-importin beta, RanGTP-induced dissociation | Potency, µM (doses to about 46.1 µM), without a hit: at the top dose activity change, negative = inhibition | 340,000 compounds, 0.071% hits | AID 540253, 2011 | Snurportin-1 (Homo sapiens) + GTP-binding nuclear protein Ran (Homo sapiens) + Importin …; calls by dose curve; note: % of control where 0% means no effect; nearly all actives have a fitted effect of over 45% in size
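Recombinant Rango FRET biosensor (EYFP–snurportin 1 IBB–cerulean CFP10) at 0.1 uM premixed with 0.25 uM importin beta in PBS, 1 mM DTT, 0.02% Tween-20, 0.1% BSA. Compound added 5 min; RanGTP-RCC1 (0.6 uM Ran, 2 mM GTP, 0.2 uM RCC1) then triggers release, read at 45 min.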
Eya2 inh: qHTS Assay for Inhibitors of the Phosphatase Activity of Eya2 | Potency, µM (titrated, usually from 76.9 µM), inactives show top-dose activity, negative = inhibition, actives largely listed as inhibitors | Protein phosphatase EYA2 (Homo sapiens), O00167 | recombinant Eya2, OMFP fluorescence dephosphorylation (OMFP is methylfluorescein phosphate) | 330,000 compounds, 0.006% hits; note: % is set by controls: 0 for no effect and ±100 for the full control effect
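Eya2 (0.2 uM) preincubated 10 min at ambient with compound, then OMFP substrate added at 50 uM; 10 min reaction in 50 mM HEPES pH 7.5, 50 mM NaCl, 5 uM MgCl2, 0.05% BSA, 1 mM DTT. Fluorescence read at Ex 485/Em 525 nm.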
Vif-APOBEC3F blk: qHTS for Inhibitors of Vif-A3F Interactions: qHTS | Potency, µM (top dose mostly 46.1 µM), for inactives: at the highest dose activity, negative = active | 390,000 compounds, 0.2% hits | HeLa A3F-eYFP + Vif (tagged APOBEC3F with the HIV-1 protein that degrades it), YFP fluorescence increase | AID 602313, 2012; note: % of control where 0% means no effect; nearly all actives have a fitted effect of over 65% in size
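Fluorescence increase (Ex 488/Em 500-530) after overnight compound treatment at 37 deg C flags inhibition of Vif-driven A3F-eYFP loss in stable HeLa A3F-eYFP/Vif cells seeded overnight beforehand.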
The depositor's hits bear a star. Compounds with a hit are over-represented: about 0.34% of the library has one in this group of screens. Unless noted, calls come from the whole dose curve; as a rule, active = well fitted curve in the direction sought with a large enough effect; inconclusive = small, poorly fitted or top-dose-only effect, or another doubt; inactive = no such curve, though single readings can be large; an effect the other way counts as inactive or inconclusive. Potency is the fitted concentration of half-maximal effect.

Results for CN(C)/[N+]([O-])=N/Oc1ccc([N+](=O)[O-])cc1C(F)(F)F ?
Vif-A3G inh: -7%

Results for Cc1cc(C)c2nccc(/C=C/c3ccc(N(C)C)cc3)c2c1 ?
Vif-A3G inh: 10µM*

How did CCOC(=O)COn1c(=O)c(-c2ccc(F)cc2)[n+]([O-])c2ccccc21 do in these assays?
Vif-A3G inh: -3%; S-ASM inh: 40%; Rango complex inh: -2%; Rango dissoc inh: 9%; Eya2 inh: 11%; Vif-APOBEC3F blk: 5%

Results for Cc1cc2nc(/C(C#N)=C\c3ccc(-c4ccccc4C(=O)O)o3)[nH]c2cc1C ?
Vif-A3G inh: 8%; S-ASM inh: -11%; Rango complex inh: inconclusive; Rango dissoc inh: inconclusive; Eya2 inh: inconclusive; Vif-APOBEC3F blk: -319%

How did CCOC(=O)COn1c(=O)c(-c2ccc(Br)cc2)[n+]([O-])c2ccccc21 do in these assays?
Vif-A3G inh: 0%; S-ASM inh: 22%; Rango complex inh: -2%; Rango dissoc inh: 3%; Eya2 inh: -12%; Vif-APOBEC3F blk: 1.8µM*

Results for Cc1ccc2nc(/C(C#N)=C\c3ccc(N4CCOCC4)o3)[nH]c2c1 ?
Vif-A3G inh: inconclusive; S-ASM inh: 0%; Rango complex inh: inconclusive; Rango dissoc inh: inconclusive; Eya2 inh: inconclusive; Vif-APOBEC3F blk: -15%

How did COc1cc(Br)c(/C=C(\C#N)c2nc3ccccc3[nH]2)cc1OC do in these assays?
Vif-A3G inh: -23%; Vif-APOBEC3F blk: 25µM*

Results for COc1ccccc1N1CCN(C(=O)c2cc(CC(C)C)on2)CC1 ?
Vif-A3G inh: -6%; Vif-APOBEC3F blk: 0%

How did O=C(CC1CC2CCC1C2)Nc1nc(-c2ccccn2)cs1 (stereo unspecified) do in these assays?
Vif-A3G inh: 1%; S-ASM inh: -3%; Rango complex inh: -1%; Rango dissoc inh: -4%; Eya2 inh: -2%; Vif-APOBEC3F blk: 13µM*

Results for Cc1ccc(-n2c(O)c(C=Nc3cc(C)on3)c3ccccc3c2=O)c(C)c1 ?
Vif-A3G inh: 1%; S-ASM inh: 7%; Rango complex inh: inconclusive; Rango dissoc inh: 9.2µM*; Eya2 inh: -18%; Vif-APOBEC3F blk: -27%

What do the screens show for `O=C1/C(=C/c2ccsc2)CC/C1=C\c1cccs1`?
Eya2 inh: -3%

What do the screens show for `CN(C)CCOc1ccc2c(c1)C(=O)C(=Cc1ncc([N+](=O)[O-])n1C)C2`?
Vif-A3G inh: 11µM*; Vif-APOBEC3F blk: inconclusive

What do the screens show for `CCCN1CCc2c(sc(NC(=O)CCS(=O)(=O)c3ccccc3)c2C(N)=O)C1`?
Vif-A3G inh: 0%; S-ASM inh: 136%; Rango complex inh: inconclusive; Rango dissoc inh: inconclusive; Eya2 inh: 7%; Vif-APOBEC3F blk: 1%

How did CCOC(=O)c1ccc2c(c1)N(C)C(=O)c1ccccc1S2 do in these assays?
Vif-A3G inh: -1%; S-ASM inh: 3%; Rango complex inh: -3%; Rango dissoc inh: -1%; Eya2 inh: 2%; Vif-APOBEC3F blk: 3%

What do the screens show for `COc1ccc(/C=N/N(C)C2=NS(=O)(=O)c3ccccc32)cc1`?
Vif-A3G inh: -1%; S-ASM inh: 415%; Rango complex inh: inconclusive; Rango dissoc inh: -26%; Eya2 inh: -2%; Vif-APOBEC3F blk: -2%
